Records with an inconclusive call do not appear. Calls of active or inactive are those of the source. The call rests on the fitted dose curve; in most records, active means well fitted cell-killing curve with a large enough effect; inconclusive means small, poorly fitted or top-dose-only effect, or effect the other way; inactive means flat fitted curve, though single readings scatter.
Key:
Test in all cases: Primary qHTS to identify gynecologic anti-cancer compounds using libraries of approved drugs and bioactive compounds (AID 1345084); further: nearly all actives have a fitted effect of over 55% in size
Details in all cases: Gynecologic cancer cell panel viability, ATPlite luminescence, 48 h; series mostly up to 57.5 µM
OV90 = system: OV90
Procedure, shortened: (§1)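 ATP-based viability (ATPlite), 1,000 cells/well, 16 h pre-incubation, 48 h compound at 37 C, 5% CO2, 15 min RT before read.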

PA-1 = system: PA-1
Procedure, shortened: as §1

SKOV3 = system: SKOV3
Procedure, shortened: as §1

Tov-21-G = system: Tov-21-G
Procedure, shortened: as §1

Tov112D = system: Tov112D
Procedure, shortened: as §1
On the % scale 0 is the no-effect control and ±100 the full control effect.

C/C(=C\CO)CC/C=C(\C)C(=O)O[C@@H]1O[C@H](CO)[C@@H](O)[C@H](O)[C@H]1O
inactive: Potency (OV90) | Potency (PA-1) | Potency (SKOV3) | Potency (Tov-21-G) | Potency (Tov112D)

C[C@@H]1O[C@@H](O[C@H]2[C@H](Oc3cc(O)c(C(=O)CCc4ccc(O)cc4)c(O)c3)O[C@H](CO)[C@@H](O)[C@@H]2O)[C@H](O)[C@H](O)[C@H]1O
inactive: Potency (OV90) | Potency (PA-1) | Potency (SKOV3) | Potency (Tov-21-G) | Potency (Tov112D)

C[C@H]1[C@H](C)CC[C@]2(C(=O)O)CC[C@]3(C(=O)O)C(=CCC4[C@@]5(C)CC[C@H](O[C@@H]6O[C@@H](C)[C@H](O)[C@@H](O)[C@H]6O)C(C)(C)C5CC[C@]43C)[C@H]12 (stereo not given in full)
inactive: Potency (OV90) | Potency (PA-1) | Potency (SKOV3) | Potency (Tov-21-G) | Potency (Tov112D)

O=C(O)CC1CCC(c2ccc(-c3ccc(Nc4ccc(C(F)(F)F)nc4)cn3)cc2)CC1 (stereo not given)
inactive: Potency (OV90) | Potency (PA-1) | Potency (SKOV3) | Potency (Tov-21-G) | Potency (Tov112D)

C/C=C/C=C/C=C/C(=O)N(C)C(C(=O)NC(C)C(=O)N1CCCC1C(N)=O)C(C)C (stereo not given)
inactive: Potency (OV90) | Potency (PA-1) | Potency (SKOV3) | Potency (Tov-21-G) | Potency (Tov112D)

N[C@@H](CCNCc1ccc(Cl)cc1)C(=O)N1CCCCC1
inactive: Potency (OV90) | Potency (PA-1) | Potency (SKOV3) | Potency (Tov-21-G) | Potency (Tov112D)

CC1(C)C2CCC1(C)C(OC(=O)C(O)(CC(=O)O)CC(=O)O)C2 (stereo not given)
inactive: Potency (OV90) | Potency (PA-1) | Potency (SKOV3) | Potency (Tov-21-G) | Potency (Tov112D)

C=C1C2CCC3CC2(CC(O)C2(O)C1CC(OC1OC(CO)C(O)C(O)C1O)C2(C)C)CC3(C)O (stereo not given)
inactive: Potency (OV90) | Potency (PA-1) | Potency (SKOV3) | Potency (Tov-21-G) | Potency (Tov112D)

CC1(C)CC=C(C#Cc2ccccc2)c2cc(/C=C/c3ccc(C(=O)O)cc3)ccc21
inactive: Potency (OV90) | Potency (PA-1) | Potency (SKOV3) | Potency (Tov-21-G) | Potency (Tov112D)

C=C(COC(=O)C(C)C)C1Oc2cc(C(C)=O)ccc2C1OC(=O)C(C)C (stereo not given)
inactive: Potency (OV90) | Potency (PA-1) | Potency (SKOV3) | Potency (Tov-21-G) | Potency (Tov112D)

C[C@H]1[C@H](C)CC[C@]2(C(=O)OC3OC(CO)C(O)C(O)C3O)CC[C@]3(C(=O)O)C(=CCC4[C@@]5(C)CC[C@H](O[C@@H]6O[C@@H](C)[C@H](OC7OC(CO)C(O)C(O)C7O)[C@@H](O)[C@H]6O)C(C)(C)C5CC[C@]43C)[C@H]12 (stereo not given in full)
inactive: activity change, negative = cytotoxicity (OV90) 2.97% [at 11.6 µM] | activity change, negative = cytotoxicity (PA-1) -4.62% [at 11.6 µM] | activity change, negative = cytotoxicity (SKOV3) 0% [at 11.6 µM] | activity change, negative = cytotoxicity (Tov-21-G) 0.351% [at 11.6 µM] | activity change, negative = cytotoxicity (Tov112D) -1.72% [at 11.6 µM]

CSCC1OC(n2cnc3c(=O)[nH]cnc32)C(O)C1O (stereo not given)
inactive: Potency (OV90) | Potency (PA-1) | Potency (SKOV3) | Potency (Tov-21-G) | Potency (Tov112D)

O=C(N[C@@H]1CC[C@@H](c2cccc(F)c2F)CN(CC(F)(F)F)C1=O)N1CCC(n2c(=O)[nH]c3ncccc32)CC1
inactive: Potency (OV90) | Potency (PA-1) | Potency (SKOV3) | Potency (Tov-21-G) | Potency (Tov112D)

NC(N)=NCCC[C@H](NC(=O)c1sccc1NS(=O)(=O)c1cccc2nsnc12)C(=O)O
inactive: Potency (OV90) | Potency (PA-1) | Potency (SKOV3) | Potency (Tov-21-G) | Potency (Tov112D)

CC(CCO)CCC1C2(C)CCCC(C)(C)C2CC[C@@]1(C)O (stereo not given in full)
inactive: Potency (OV90) | Potency (PA-1) | Potency (SKOV3) | Potency (Tov-21-G) | Potency (Tov112D)

COc1ccc(C2OCC3C(c4cc(OC)c5c(c4)OCO5)OCC23)cc1OC (stereo not given)
inactive: Potency (OV90) | Potency (PA-1) | Potency (SKOV3) | Potency (Tov-21-G) | Potency (Tov112D)

CC[C@@H](Nc1c(Nc2cccc(C(=O)N(C)C)c2O)c(=O)c1=O)c1ccc(C)o1
inactive: Potency (OV90) | Potency (PA-1) | Potency (SKOV3) | Potency (Tov-21-G) | Potency (Tov112D)

CC(=O)OC1C(CO)OC(O[C@H]2[C@H](OC(=O)[C@]34CCC(C)(C)C[C@H]3C3=CCC5[C@@]6(C)CC[C@H](O[C@@H]7O[C@H](C(=O)O)[C@@H](O)[C@H](O[C@@H]8OC[C@@H](O)[C@H](O)[C@H]8O)[C@H]7O[C@@H]7O[C@H](CO)[C@H](O)[C@H](O)[C@H]7O)[C@@](C)(C=O)C6CC[C@@]5(C)[C@]3(C)C[C@H]4O)O[C@H](C)[C@H](OC3OC(C)C(OC4OCC(O)C(O)C4O)C(O)C3O)[C@@H]2O)C(O)C1O (stereo not given in full)
inactive: activity change, negative = cytotoxicity (OV90) -0.616% [at 6.55 µM] | activity change, negative = cytotoxicity (PA-1) 13.7% [at 6.55 µM] | activity change, negative = cytotoxicity (SKOV3) 33.2% [at 6.55 µM] | activity change, negative = cytotoxicity (Tov-21-G) 2.01% [at 6.55 µM] | activity change, negative = cytotoxicity (Tov112D) 5.09% [at 6.55 µM]

CC1=C2C[C@@]3(C)[C@@H](CCC[C@@H]3C)C[C@@]2(O)OC1=O
inactive: Potency (OV90) | Potency (PA-1) | Potency (SKOV3) | Potency (Tov-21-G) | Potency (Tov112D)

OCC1=C[C@@H](O)[C@@H]2C=CO[C@@H](O[C@@H]3O[C@H](CO)[C@@H](O)[C@H](O)[C@H]3O)[C@H]12
inactive: Potency (OV90) | Potency (PA-1) | Potency (SKOV3) | Potency (Tov-21-G) | Potency (Tov112D)

From PubChem BioAssay (NCATS)
